Test results published in the supplement of paper PMC8975748.
Structures can show the parent of a compound that is named as a salt. ± gives the standard deviation of the averaged measurements.

Experiments:
[1] = system: Saccharomyces cerevisiae BY4741 SeMeCo community; experiment: mean cell size (pixel area) (pixels); higher = larger cells; details: 10 µM; 24 h; SM minimal medium
Summary of the method: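 Yeast cells were fixed with paraformaldehyde, imaged by automated confocal microscopy and analysed in Harmony to obtain mean cell pixel area per well. They came from a four-plasmid fluorescent Saccharomyces cerevisiae BY4741 community, each plasmid complementing one auxotrophy and carrying a fluorescent marker. Before imaging, 70 µl of culture at OD600 = 0.3 was incubated for 24 h in SM medium in 384-well plates predosed acoustically with drug (final 10 µM). Values are means of 3 replicates. Same SeMeCo high-content imaging drug screen: Selleck FDA-approved drugs at 10 µM, 24 h in SM medium, 384-well plates, 3 replicates.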

[2] = system: Saccharomyces cerevisiae BY4741 SeMeCo community; experiment: z-score of prototroph abundance vs DMSO median; higher = larger share of this subpopulation than in DMSO controls; details: 10 µM; 24 h; SM minimal medium; subpopulation (auxotrophy): Prototroph
Summary of the method: (§1)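 Cells of a Saccharomyces cerevisiae BY4741 community, carrying four plasmids that each restored one auxotrophy and encoded a distinct fluorescent protein, were pre-grown overnight to OD600 1.0 and diluted to 0.3. A 70 µl volume was added to 384-well plates acoustically predosed with library drugs (10 µM final) and grown 24 h in minimal SM medium. After paraformaldehyde fixation, automated confocal microscopy was used, with single-auxotroph fluorescent strains for thresholds and autofluorescence correction. The abundance of each subpopulation was scored as a z-score against the vehicle-well median.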

[3] = system: Saccharomyces cerevisiae BY4741 SeMeCo community; experiment: z-score of subpopulation abundance vs DMSO median, subpopulation auxotrophic for M; higher = larger share of this subpopulation than in DMSO controls; details: 10 µM; 24 h; SM minimal medium; subpopulation (auxotrophy): M
Summary of the method: as §1

[4] = system: Saccharomyces cerevisiae BY4741 SeMeCo community; experiment: z-score of subpopulation abundance vs DMSO median, subpopulation auxotrophic for L; higher = larger share of this subpopulation than in DMSO controls; details: 10 µM; 24 h; SM minimal medium; subpopulation (auxotrophy): L
Summary of the method: as §1

[5] = system: Saccharomyces cerevisiae BY4741 SeMeCo community; experiment: z-score of subpopulation abundance vs DMSO median, subpopulation auxotrophic for U; higher = larger share of this subpopulation than in DMSO controls; details: 10 µM; 24 h; SM minimal medium; subpopulation (auxotrophy): U
Summary of the method: as §1

[6] = system: Saccharomyces cerevisiae BY4741 SeMeCo community; experiment: z-score of subpopulation abundance vs DMSO median, subpopulation auxotrophic for H; higher = larger share of this subpopulation than in DMSO controls; details: 10 µM; 24 h; SM minimal medium; subpopulation (auxotrophy): H
Summary of the method: as §1

[7] = system: Saccharomyces cerevisiae BY4741 SeMeCo community; experiment: z-score of subpopulation abundance vs DMSO median, subpopulation auxotrophic for LU; higher = larger share of this subpopulation than in DMSO controls; details: 10 µM; 24 h; SM minimal medium; subpopulation (auxotrophy): LU
Summary of the method: as §1

[8] = system: Saccharomyces cerevisiae BY4741 SeMeCo community; experiment: z-score of subpopulation abundance vs DMSO median, subpopulation auxotrophic for LM; higher = larger share of this subpopulation than in DMSO controls; details: 10 µM; 24 h; SM minimal medium; subpopulation (auxotrophy): LM
Summary of the method: as §1

[9] = system: Saccharomyces cerevisiae BY4741 SeMeCo community; experiment: z-score of subpopulation abundance vs DMSO median, subpopulation auxotrophic for HU; higher = larger share of this subpopulation than in DMSO controls; details: 10 µM; 24 h; SM minimal medium; subpopulation (auxotrophy): HU
Summary of the method: as §1

[10] = system: Saccharomyces cerevisiae BY4741 SeMeCo community; experiment: z-score of subpopulation abundance vs DMSO median, subpopulation auxotrophic for UM; higher = larger share of this subpopulation than in DMSO controls; details: 10 µM; 24 h; SM minimal medium; subpopulation (auxotrophy): UM
Summary of the method: as §1

[11] = system: Saccharomyces cerevisiae BY4741 SeMeCo community; experiment: z-score of subpopulation abundance vs DMSO median, subpopulation auxotrophic for HLU; higher = larger share of this subpopulation than in DMSO controls; details: 10 µM; 24 h; SM minimal medium; subpopulation (auxotrophy): HLU
Summary of the method: as §1

[12] = system: Saccharomyces cerevisiae BY4741 SeMeCo community; experiment: z-score of subpopulation abundance vs DMSO median, subpopulation auxotrophic for HUM; higher = larger share of this subpopulation than in DMSO controls; details: 10 µM; 24 h; SM minimal medium; subpopulation (auxotrophy): HUM
Summary of the method: as §1

[13] = system: Saccharomyces cerevisiae BY4741 SeMeCo community; experiment: z-score of subpopulation abundance vs DMSO median, subpopulation auxotrophic for LUM; higher = larger share of this subpopulation than in DMSO controls; details: 10 µM; 24 h; SM minimal medium; subpopulation (auxotrophy): LUM
Summary of the method: as §1

[14] = system: Saccharomyces cerevisiae BY4741 SeMeCo community; experiment: z-score of subpopulation abundance vs DMSO median, subpopulation auxotrophic for HLUM; higher = larger share of this subpopulation than in DMSO controls; details: 10 µM; 24 h; SM minimal medium; subpopulation (auxotrophy): HLUM
Summary of the method: as §1

[15] = system: Saccharomyces cerevisiae BY4741 SeMeCo community; experiment: z-score of subpopulation abundance vs DMSO median, subpopulation auxotrophic for HM; higher = larger share of this subpopulation than in DMSO controls; details: 10 µM; 24 h; SM minimal medium; subpopulation (auxotrophy): HM
Summary of the method: as §1

[16] = system: Saccharomyces cerevisiae BY4741 SeMeCo community; experiment: z-score of subpopulation abundance vs DMSO median, subpopulation auxotrophic for HL; higher = larger share of this subpopulation than in DMSO controls; details: 10 µM; 24 h; SM minimal medium; subpopulation (auxotrophy): HL
Summary of the method: as §1

[17] = system: Saccharomyces cerevisiae BY4741 SeMeCo community; experiment: z-score of subpopulation abundance vs DMSO median, subpopulation auxotrophic for HLM; higher = larger share of this subpopulation than in DMSO controls; details: 10 µM; 24 h; SM minimal medium; subpopulation (auxotrophy): HLM
Summary of the method: as §1

Row | Structure (SMILES) | mean cell size [1] | z-score of prototroph abundance [2] | z-score of subpopulation abundance [3] | z-score of subpopulation abundance [4] | z-score of subpopulation abundance [5] | z-score of subpopulation abundance [6] | z-score of subpopulation abundance [7] | z-score of subpopulation abundance [8] | z-score of subpopulation abundance [9] | z-score of subpopulation abundance [10] | z-score of subpopulation abundance [11] | z-score of subpopulation abundance [12] | z-score of subpopulation abundance [13] | z-score of subpopulation abundance [14] | z-score of subpopulation abundance [15] | z-score of subpopulation abundance [16] | z-score of subpopulation abundance [17]
1 | CCCCNc1ccc(C(=O)OCCN(C)C)cc1 [Tetracaine HCl] | 12.52 ± 0.015 | -0.78 | 0.03 | -0.03 | 0.72 | -0.2 | 1.2 | 0.43 | 0.08 | 0.04 | -0.27 | 0.58 | 0 | 0.94 | – | – | –
2 | Nc1ccc(S(=O)(=O)Nc2ncccn2)cc1 [Sodium sulfadiazine] | 12.42 ± 0.059 | – | 0.4 | 0.56 | 0.32 | -0.33 | 0.3 | 0.18 | -0.58 | – | 0.17 | – | 0.15 | 0.02 | 0.17 | 0.08 | –
3 | Nc1nc2c(ncn2COC(CO)CO)c(=O)[nH]1 [Ganciclovir] | 12.4 ± 0.16 | -0.25 | 0.43 | 0 | 0.17 | -0.43 | -0.06 | -0.15 | -0.11 | 0.96 | 0.54 | 0.33 | – | -0.89 | – | -0.27 | –
4 | COc1ccc(Cc2cnc(N)nc2N)cc1OC [Diaveridine] | 12.35 ± 0.055 | 0.22 | 0.6 | -0.53 | -0.37 | -0.11 | – | -0.01 | -0.25 | -0.39 | 0.14 | 0.18 | -0.41 | 0.06 | -0.29 | -0.33 | -0.26
5 | CCCOc1ccc(C(=O)OCCN(CC)CC)cc1N [Proparacaine HCl] | 12.56 ± 0.068 | 0.46 | -0.55 | – | – | -0.4 | 0.25 | -0.38 | -0.31 | -0.06 | -0.61 | -0.66 | -0.49 | -0.51 | -0.65 | -0.68 | –
6 | CC(C)c1nc(N(C)S(C)(=O)=O)nc(-c2ccc(F)cc2)c1/C=C/[C@@H](O)C[C@@H](O)CC(=O)O [Rosuvastatin] | – | – | -1.77 | – | -1.39 | – | 1.31 | 0 | 1.77 | 1 | 1.68 | 2.38 | 1.84 | – | 2.17 | 5.32 | –
7 | NC[C@@H]1O[C@H](O[C@H]2[C@@H](O)[C@H](O[C@@H]3[C@@H](O)[C@H](N)C[C@H](N)[C@H]3O[C@H]3O[C@H](CN)[C@@H](O)[C@H](O)[C@H]3N)O[C@@H]2CO)[C@H](N)[C@@H](O)[C@@H]1O [Neomycin sulfate] | – | 0.99 | -0.79 | – | 0.07 | 0.56 | 0.11 | -0.12 | -0.31 | -1.35 | -0.36 | – | -0.31 | 0.16 | -1.14 | -0.31 | -0.3
8 | CCCCCCCCCCCCCCCC[N+](C)(C)C [Cetrimonium Bromide (CTAB)] | 10.8 ± 0.24 | – | -4.82 | – | -1.73 | 9.21 | 3.88 | 3.5 | 12.8 | – | 19.1 | 34.1 | 20.6 | 29.4 | – | 10.9 | –
